Only some compounds are listed: those with a hit (about 11% of all), similar ones and a draw of the others.
HCV inhibitor = inhibitors of hepatitis C virus infection; Huh7.5.1 HCVcc-Cre infection, luciferase reporter, 44 h; Potency, µM (doses to about 41.8 µM), inactives show at the top dose activity change, negative = inhibition, most hits filed as inhibitors; 340,000 compounds, 3.4% hits; AID 651820
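Infectious HCVcc-Cre (~0.5 moi) was added to cells just after compound, with cells seeded 4 h earlier at 1,000 per well. Luciferase activity after 44 h culture reported infection; substrate was incubated 15 min at room temperature before reading.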
AmpC inh detg = inhibitors of E. coli AmpC beta-lactamase with detergent; P00811; AmpC hydrolysis of nitrocefin, absorbance 480 nm, 0.01% Triton; Potency, µM (doses to about 114 µM), without a hit: at the highest dose activity change, negative = inhibition, most hits filed as inhibitors; 370,000 compounds, 0.041% hits;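 also: 0% = no-compound wells and -100% = no-enzyme wells; nearly all actives have a fitted effect of over 25% in size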
Target sequence (P00811 whole entry, looked up): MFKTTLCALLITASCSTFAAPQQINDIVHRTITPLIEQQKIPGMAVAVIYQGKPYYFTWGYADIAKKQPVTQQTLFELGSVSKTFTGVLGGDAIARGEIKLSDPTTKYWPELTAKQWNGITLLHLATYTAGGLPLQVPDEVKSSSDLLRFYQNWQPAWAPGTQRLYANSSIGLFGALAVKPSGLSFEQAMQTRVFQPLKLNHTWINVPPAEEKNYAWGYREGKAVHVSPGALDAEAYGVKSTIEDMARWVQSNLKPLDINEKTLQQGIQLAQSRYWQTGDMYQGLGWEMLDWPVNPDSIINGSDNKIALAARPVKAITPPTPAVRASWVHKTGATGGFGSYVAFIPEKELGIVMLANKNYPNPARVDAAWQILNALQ
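20 mM phosphate pH 7.0 + 0.01% (detergent screen) or 0.0001% Triton X-100; 5.3 nM AmpC reagent; cpd preinc 15 min RT; nitrocefin (800 uM stock) to start; A480 q20 s × 4 min; Activity was normalised to no-enzyme and no-compound control wells.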
AMA1 RON2 block = AMA1-RON2 (P. falciparum) interaction inhibition; 360,000 compounds, 0.2% hits; AID 720542; Potency, µM (titrated, usually from 58.2 µM), for the others: at the highest dose activity change, negative = inhibition, hits mostly inhibitors; AlphaScreen AMA1-biotinylated RON2 peptide binding;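 also: 0% = vehicle wells and -100% = peptide control; nearly all actives have a fitted effect of over 45% in size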
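AMA1 (3D7) with his tag at 25 nM final met compounds first, then biotinylated RON2 peptide at 25 nM; detection used donor plus acceptor beads, 10 µg/mL apiece, read by AlphaScreen after 30 min at room temperature.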
AmpC inh no detg = blocks E. coli AmpC beta-lactamase in detergent-free assay. P00811. AmpC nitrocefin hydrolysis, absorbance 480 nm, 0.0001% Triton. Potency, µM (series often up to 57.1 µM), for inactives: top-dose activity change, negative = inhibition, most hits filed as inhibitors. 330,000 compounds, 0.52% hits. AID 485341;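 also: plate controls were no compound for no effect and no enzyme for full effect; nearly all actives have a fitted effect of over 20% in size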
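AmpC (5.3 nM in the dispensed reagent) in 20 mM phosphate pH 7.0 with 0.01% (detergent screen) or 0.0001% Triton X-100 was preincubated with compounds for 15 min at room temperature. Nitrocefin was then added from an 800 uM solution, and hydrolysis was followed at 480 nm.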
Pf growth 48h = P. falciparum growth inhibition at 48 hours (one generation); 310,000 compounds, 5.9% hits; Potency, µM (top dose mostly 28.7 µM), inactives show at the highest dose activity change, negative = inhibition, usual class: inhibitors; AID 504832; P. falciparum luciferase growth in erythrocytes, 48 h
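A one-generation exposure of luciferase-tagged malaria parasites in RPMI 1640/Albumax erythrocyte culture, 37 C and 5% CO2. Inhibition is inferred from decreased luminescence after adding detection reagent.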
Pf growth 96h = inhibits malaria parasite growth, 96 h | P. falciparum luciferase reporter growth, 96 h | Potency, µM (series often up to 28.7 µM), without a hit: at the highest dose activity change, negative = inhibition, hits mostly inhibitors | 320,000 compounds, 6.9% hits | AID 504834
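Two-generation exposure (96 h) targets delayed-death phenotype. Reporter parasites carrying integrated firefly luciferase, in red cells at 2% hematocrit and 0.05% parasitemia final, kept at 37 C, 5% CO2; luminescence loss indicates inhibition.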
Active calls of the source: *; u = inconclusive; x = no result given; [ ] = another dose, or the depositor's remark. Calls follow the shape of the dose curve; as a rule, active = well fitted curve in the direction sought with a large enough effect; inconclusive = small, poorly fitted or top-dose-only effect, or another doubt; inactive = no such curve, though single readings can be large; an effect the other way counts as inactive or inconclusive. Unless noted, % is scaled to controls: 0 for no effect and ±100 for the full control effect; potency is read from the fitted curve at half-maximal effect.

SMILES	HCV inhibitor	AmpC inh detg	AMA1 RON2 block	AmpC inh no detg	Pf growth 48h	Pf growth 96h
Cc1ccc(-c2cc(C(=O)Nc3cccnc3)c3ccccc3n2)o1	6.1%	-13.1%	35.5%	1.5%	x	4.65µM*
COc1ccc(CNC(=O)c2c(C)oc3c2C(=O)c2ccccc2C3=O)cc1	3.6%[8.37 µM]	u	-7.8%	-6.2%	u	3.29µM*
COC(=O)c1ccc2nc(C)cc(Nc3ccc(O)cc3)c2c1	x	1.3%	x	x	x	x
Cc1ccccc1C(=O)Nc1cccc(NC(=O)c2ccc(C(C)(C)C)cc2)c1	x	3.6%	x	x	x	x
Nc1nc2ccccc2n1Cc1ccc(Cl)c(Cl)c1	-21.5%	-7.4%	-3.8%	-29.4%	10.4µM*	u
Cc1cc(N2CCC(C)CC2)nc(-c2ccccc2O)n1	u	-2.9%	48.1%	-4.8%	50.2%	2.0%
CC(C)(C)C(=O)N1CCN(c2ccc([N+](=O)[O-])c(NCc3cccnc3)c2)CC1	-12.3%	-0.8%	-7.0%	62.3%	u	14.8%
Cc1ccc(C)c(-c2cc(C(=O)Nc3nccs3)c3ccccc3n2)c1	u	u	1.8%	-21.8%	u	1.85µM*
CC1CC(C)CN(CCCNC(=O)c2ccc3c(c2)ncn3C2CCCC2)C1 (stereo not drawn)	-19.4%	7.6%	3.7%	19.0%	u	10.4µM*
OC(COCc1ccc2c(c1)OCO2)CN1CCC(Cc2ccccc2)CC1 (stereo not drawn)	u	-1.8%	2.1%	4.0%	-2.8%	-6.8%
Cc1nc2c(c(C)c1CCC(=O)NCc1ccc(F)cc1)c(=O)n(C)c(=O)n2C	x	-9.1%	x	x	x	x
O=C(Nc1ccccc1)N(Cc1cccs1)c1ccc(Cl)cc1	x	-12.2%	x	x	x	x
CCCCNc1cc(C)nc(NCc2ccccc2)n1	u	-13.5%	-19.9%	30.9%	1.47µM*	0.828µM*
COc1ccc(/C(C)=N/NC(=O)c2ccc(CSc3nncn3C)cc2)cc1	16.2%	0.0%	10.5%	-15.3%	u	4.15µM*
Cc1ccc(Cn2ccsc2=NC(=O)COC(=O)c2ccc(O)cc2O)cc1	11.2µM*	-1.7%	-14.5%	-29.2%	u	u
Cc1cccc2c(N=Nc3ccc(S(=O)(=O)Nc4cccc(Cl)c4)cc3[N+](=O)[O-])c(O)[nH]c12	-3.6%	-1.2%	2.2%	-41.2%	6.57µM*	u
COc1ccc(NC(=O)CCCc2nnc3n(CCC(C)C)c(=O)c4sccc4n23)cc1Cl	x	12.9%	x	x	x	x
COc1ccc(CNC(=O)CN(C)c2nn3c(=O)cc(C)nc3s2)cc1	x	21.7%	x	x	x	x
Nc1nc(N)c2cc(S(=O)(=O)c3cccc(C(F)(F)F)c3)ccc2n1	x	x	3.9%	x	x	x
COc1ccc(OC)c(NC(=O)Cc2coc3ccc(C(C)C)cc23)c1	x	-3.5%	x	x	x	x
CC1(C)CC(=O)C(C=Nc2ccc3cn[nH]c3c2)=C(O)C1	4.6%	-14.9%	23.8%	-11.3%	-0.4%	-8.0%
CC(C)N(Cc1ccccc1)S(=O)(=O)c1ccc(N2CCCCS2(=O)=O)cc1	x	7.2%	x	x	x	x
CC(=O)C1=NN(c2ccccc2)C(c2ccc3c(c2)OCO3)N1c1ccc(N2CCOCC2)cc1 (stereo not drawn)	u	3.0%	u	101.3%	14.7µM*	u
CCn1cnc2c1c(=O)n(CC(=O)Nc1ccc(C(N)=O)cc1)c(=O)n2Cc1ccccc1	16.3%	-7.2%	5.4%	0.7%	u	13.1µM*
O=C(NCC(c1cccs1)S(=O)(=O)c1cccs1)c1cccc(F)c1 (stereo not drawn)	x	-6.1%	x	x	x	x
SMILES	HCV inhibitor	AmpC inh detg	AMA1 RON2 block	AmpC inh no detg	Pf growth 48h	Pf growth 96h
CC(Nc1nc(-c2ccccc2)nc2ccccc12)c1ccccc1 (stereo not drawn)	-29.6%	12.2%	-4.4%	-36.3%	u	-0.4%
O=C(Cn1c2ccccc2c(=O)c2cc([N+](=O)[O-])ccc21)Nc1ccccc1Cl	-21.6%	-11.9%	-0.7%	-38.6%	u	9.28µM*
Cc1cc2c(nc1C)CCCN2C[C@@H](C)O/N=C1/[C@H]2CCn3c(=O)n(-c4ccccc4)c(=O)n3[C@H]2[C@H](O)[C@@H]2O[C@H]12	u	-1.5%	-1.9%	24.9%	u	13.1µM*
Cc1ccc(C)c(NC(=O)C(CC(C)C)N2Cc3ccccc3C2=O)c1 (stereo not drawn)	x	3.8%	x	x	x	x
CCOc1ccccc1C1CC(=O)Nc2cc(C)c(C)cc21 (stereo not drawn)	u	u	-0.6%	-16.4%	16.4%	11.7µM*
CC(C)NC(=O)CCSc1nc(-c2ccc3c(c2)OCO3)cc(C(F)(F)F)n1	x	19.7%	x	x	x	x
CCOc1ccc(S(=O)(=O)N(CC(=O)Nc2ccc(OC)c(Cl)c2)c2ccccc2)cc1	x	10.6%	x	x	x	x
COC(=O)c1cn(NC(=O)C2COc3ccccc3O2)c(=O)c2ccccc12 (stereo not drawn)	-0.6%	-2.5%	9.6%	-26.5%	-3.2%	10.2%
Cc1ccccc1N1CCN(c2ncnc3c2cnn3Cc2ccc(Cl)cc2)CC1	u	u	-3.7%	-2.1%	u	18.0%
CN1/C(=C\C=[N+](C)c2ccccc2)C(C)(C)c2ccccc21	11.2µM*	-9.8%	-8.6%	-11.5%	0.415µM*	2.08µM*
CCc1c(C)sc2c1CCN(C(=O)Nc1cc(Cl)c(OC)cc1OC)C2c1ccccc1 (stereo not drawn)	x	-8.0%	x	x	x	x
CNS(=O)(=O)c1cn(CC(=O)N2CCN(c3ccc(C(C)=O)cc3)CC2)cc1S(=O)(=O)NC	x	2.1%	x	x	x	x
COc1ccc(NC(=O)c2ccc3c(=O)n4nc(Nc5cc(C)ccc5C)sc4nc3c2)cc1	x	21.6%	x	x	x	x
Cc1ccc(C(=O)Nc2ccc(F)cc2)cc1NC1=NC2CS(=O)(=O)CC2S1 (stereo not drawn)	-0.1%	-17.6%	-2.1%	-8.3%	1.7%	9.28µM*
Cc1ccc2c(CC(=O)NCC3(N4CCOCC4)CCCCC3)coc2c1C	-13.0%	7.0%	-6.1%	127.3%	u	9.28µM*
